# Measurements reported in PubChem BioAssay.
# The source made the active and inactive calls. Unless noted, how the calls were made is not given here.
# Tests used:
# [1] = compounds binding Alexa647 anti-His antibody – biochemical, small-molecule microarray, 635 nm fluorescence, artefact control for SMM control protein annotation, primary screen (AID 1128); conditions: higher = more signal;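 further: score merges feature fluorescence with signal-to-noise for each printed compound spot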
# [2] = test system: Human papillomavirus type 1a E7 protein (residues 1-88); assay: HPV1a E7 small-molecule binders, primary screen, biochemical, small-molecule microarray, residues 1-88, 635 nm (AID 1129); conditions: small-molecule microarray binding, fluorescence 635 nm; higher = more signal
# [3] = target: Focal adhesion kinase 1 (Homo sapiens) (UniProt Q05397); assay: PTK2 protein binding on printed compound slides – biochemical, small-molecule microarray, 635/667 nm fluorescence, BSA, DTT, primary screen (AID 1130); conditions: 635 nm fluorescence, higher = more signal;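 further: composite of spot emission at 667 nm and signal to noise over triplicate slides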
# [4] = test system: Fibrinogen (Alexa647-labelled); assay: Alexa647-fibrinogen binding to printed small molecules – biochemical, small-molecule microarray, 635/667 nm fluorescence, artefact control for SMM control-protein annotation, profiling panel (AID 1131); conditions: fibrinogen-A647 binding fluorescence, higher = more signal;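 further: z-score merges 667 nm fluorescence with per-spot signal-to-noise over triplicate slides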
# [5] = target: Follistatin (Homo sapiens) (UniProt P19883); assay: FST protein binding to printed compounds – biochemical, small-molecule microarray, 635/667 nm fluorescence, primary screen (AID 1132); conditions: 635 nm fluorescence, higher = more signal
# [6] = target: Fibroblast growth factor 2 (Homo sapiens) (UniProt P09038); assay: basic fibroblast growth factor binding to printed compounds – biochemical, small-molecule microarray, 635/667 nm fluorescence, primary screen (AID 1133); conditions: FGF2, fluorescence 635/667, higher = more signal
# [7] = JC-1 mitochondrial potential readout, lung cancer cells – cell-based, A549, JC-1 fluorescence, basal, 24 h, 100 nL, profiling panel (AID 1138); conditions: higher = more signal;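 further: A549 lung adenocarcinoma cells under basal conditions with no added stimulus; test concentration not given here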
# Lefty1 = Lefty1 protein binding to printed compounds – biochemical, small-molecule microarray, 635/667 nm fluorescence, primary screen (AID 1139); conditions: fluorescence 635/667, higher = more signal
# [8] = test system: wheat germ agglutinin (Triticum aestivum), Alexa647-labelled; assay: Alexa647-WGA lectin binding to printed small molecules – biochemical, small-molecule microarray, 635/667 nm fluorescence, artefact control for SMM control-protein annotation, profiling panel (AID 1140); conditions: WGA-A647 binding, 635 nm fluorescence, higher = more signal;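 further: score merges 667 nm feature emission with signal to noise over triplicate slides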
# [9] = target: Luciferin 4-monooxygenase (Photinus pyralis) (UniProt P08659); assay: inhibition of purified Photinus pyralis luciferase – biochemical, luminescence, purified enzyme, 2006 set, primary screen (AID 1141); conditions: purified firefly luciferase, SteadyGlo luminescence, 30 min; higher = more signal, called active from +8 up or from −8 down;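 further: cell-free assay with purified firefly luciferase at 100 ng per well in PBS; test concentration not given here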
# [10] = test system: Wnt5a (protein binding on small-molecule microarray); assay: small molecules binding Wnt5a protein – biophysical, small-molecule microarray, 635/667 nm fluorescence, primary screen (AID 1142); conditions: 635 nm fluorescence, higher = more signal;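 further: fluorescence read at 667 nm with signal to noise per printed feature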
# [11] = ATP-based viability of Huh7 replicon cells – cell-based, CellTiter-Glo luminescence, basal, 48 h, cytotoxicity control for HCV replication inhibitor project, primary screen (AID 1143); conditions: higher = more signal, called active from +8 up or from −8 down;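 further: Huh7 hepatoma cells carrying a hepatitis C replication reporter with no stimulus; test concentration not given here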
# [12] = Pseudomonas biofilm growth suppression – PAO1 strain, BacTiter-Glo luminescence, LB-PBS, primary screen (AID 1144); conditions: P. aeruginosa PAO1 biofilm, 12 h, higher = more signal
# [13] = basal CRE-LacZ reporter activity in PC12 – cell-based, unstimulated, primary screen (AID 1145); conditions: no forskolin, luminescence, 4.5 h, higher = more signal, called active from +8 up or from −8 down
# [14] = forskolin-driven CRE-LacZ activity in PC12 – cell-based, CRE-LacZ reporter, forskolin-stimulated, primary screen (AID 1146); conditions: luminescence, 4.5 h, higher = more signal, called active from +8 up or from −8 down;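 further: PC12 cells with 6xCRE LacZ reporter stimulated by forskolin 10 µM; beta-galactosidase reporter signal reflecting CREB driven transcription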
# [15] = target: Streptavidin (Streptomyces avidinii) (UniProt P22629); assay: compounds binding control protein streptavidin – biophysical, small-molecule microarray, 635/667 nm fluorescence, artefact control for SMM compound annotation, primary screen (AID 1147); conditions: higher = more signal;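 further: signal reflects streptavidin binding to arrayed compounds as a control protein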
# [16] = probe aInhba binding on compound microarray – biochemical, small-molecule microarray, 635/667 nm fluorescence, primary screen (AID 1148); conditions: higher = more signal;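 further: score merges 667nm spot fluorescence with signal-to-noise for antibody binding to printed compounds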
# Torsin-1A (Homo sapiens) [17] = target: Torsin-1A (Homo sapiens) (UniProt O14656); assay: TOR1A wild-type binding on microarray – cell lysate, small-molecule microarray, lysate, 635/667 nm, primary screen (AID 1149); conditions: COS7 hTOR1A-WT lysate, 635 nm fluorescence, higher = more signal
# Torsin-1A (Homo sapiens) [18] = target: Torsin-1A (Homo sapiens) (UniProt O14656); assay: torsin A mutant lysate binding on microarrays – cell lysate, small-molecule microarray, COS7 lysate, 635/667 nm fluorescence, primary screen (AID 1150); conditions: COS7 hTOR1A mutant lysate, 635 nm fluorescence, higher = more signal;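 further: score pools 667 nm emission and signal to noise measuring lysate protein binding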
# [19] = test system: Sonic hedgehog protein (Shh); assay: Sonic hedgehog microarray binding compounds – biochemical, small-molecule microarray, 635/667 nm fluorescence, primary screen (AID 1151); conditions: 635 nm fluorescence, higher = more signal;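 further: Shh protein binding to compounds spotted on small-molecule microarray slides; score combines spot fluorescence intensity with signal-to-noise across triplicate slides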
# Luciferin 4-monooxygenase (Photinus pyralis), sequence (P08659 whole entry, looked up): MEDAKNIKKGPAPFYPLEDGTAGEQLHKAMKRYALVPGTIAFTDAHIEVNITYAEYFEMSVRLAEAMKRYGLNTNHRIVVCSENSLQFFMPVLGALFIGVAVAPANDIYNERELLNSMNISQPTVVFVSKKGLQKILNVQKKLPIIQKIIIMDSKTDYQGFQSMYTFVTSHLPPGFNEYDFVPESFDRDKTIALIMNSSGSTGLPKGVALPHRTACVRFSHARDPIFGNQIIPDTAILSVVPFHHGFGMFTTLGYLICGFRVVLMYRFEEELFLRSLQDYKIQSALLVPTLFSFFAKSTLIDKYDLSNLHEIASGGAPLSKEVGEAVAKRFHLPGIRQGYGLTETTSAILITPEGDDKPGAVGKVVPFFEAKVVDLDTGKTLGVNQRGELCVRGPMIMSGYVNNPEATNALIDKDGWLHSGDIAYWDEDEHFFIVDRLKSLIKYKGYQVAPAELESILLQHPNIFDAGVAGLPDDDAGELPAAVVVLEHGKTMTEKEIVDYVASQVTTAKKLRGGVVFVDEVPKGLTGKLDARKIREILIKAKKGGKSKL
# Follistatin (Homo sapiens), sequence (P19883 whole entry, looked up): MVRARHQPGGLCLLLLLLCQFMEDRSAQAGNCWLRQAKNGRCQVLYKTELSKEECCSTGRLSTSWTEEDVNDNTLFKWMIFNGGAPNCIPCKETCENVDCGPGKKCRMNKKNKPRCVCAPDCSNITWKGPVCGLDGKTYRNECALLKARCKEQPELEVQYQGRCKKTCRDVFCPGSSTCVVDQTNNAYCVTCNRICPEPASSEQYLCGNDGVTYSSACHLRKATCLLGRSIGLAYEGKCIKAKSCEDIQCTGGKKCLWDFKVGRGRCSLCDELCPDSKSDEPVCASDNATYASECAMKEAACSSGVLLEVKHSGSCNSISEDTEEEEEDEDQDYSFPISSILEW
# Streptavidin (Streptomyces avidinii), sequence (P22629 whole entry, looked up): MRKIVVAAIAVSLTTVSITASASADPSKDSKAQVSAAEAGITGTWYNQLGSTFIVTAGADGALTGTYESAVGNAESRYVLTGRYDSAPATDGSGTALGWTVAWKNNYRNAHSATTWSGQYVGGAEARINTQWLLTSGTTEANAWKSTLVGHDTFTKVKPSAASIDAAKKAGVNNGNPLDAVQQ
# Focal adhesion kinase 1 (Homo sapiens), sequence (Q05397 whole entry, looked up): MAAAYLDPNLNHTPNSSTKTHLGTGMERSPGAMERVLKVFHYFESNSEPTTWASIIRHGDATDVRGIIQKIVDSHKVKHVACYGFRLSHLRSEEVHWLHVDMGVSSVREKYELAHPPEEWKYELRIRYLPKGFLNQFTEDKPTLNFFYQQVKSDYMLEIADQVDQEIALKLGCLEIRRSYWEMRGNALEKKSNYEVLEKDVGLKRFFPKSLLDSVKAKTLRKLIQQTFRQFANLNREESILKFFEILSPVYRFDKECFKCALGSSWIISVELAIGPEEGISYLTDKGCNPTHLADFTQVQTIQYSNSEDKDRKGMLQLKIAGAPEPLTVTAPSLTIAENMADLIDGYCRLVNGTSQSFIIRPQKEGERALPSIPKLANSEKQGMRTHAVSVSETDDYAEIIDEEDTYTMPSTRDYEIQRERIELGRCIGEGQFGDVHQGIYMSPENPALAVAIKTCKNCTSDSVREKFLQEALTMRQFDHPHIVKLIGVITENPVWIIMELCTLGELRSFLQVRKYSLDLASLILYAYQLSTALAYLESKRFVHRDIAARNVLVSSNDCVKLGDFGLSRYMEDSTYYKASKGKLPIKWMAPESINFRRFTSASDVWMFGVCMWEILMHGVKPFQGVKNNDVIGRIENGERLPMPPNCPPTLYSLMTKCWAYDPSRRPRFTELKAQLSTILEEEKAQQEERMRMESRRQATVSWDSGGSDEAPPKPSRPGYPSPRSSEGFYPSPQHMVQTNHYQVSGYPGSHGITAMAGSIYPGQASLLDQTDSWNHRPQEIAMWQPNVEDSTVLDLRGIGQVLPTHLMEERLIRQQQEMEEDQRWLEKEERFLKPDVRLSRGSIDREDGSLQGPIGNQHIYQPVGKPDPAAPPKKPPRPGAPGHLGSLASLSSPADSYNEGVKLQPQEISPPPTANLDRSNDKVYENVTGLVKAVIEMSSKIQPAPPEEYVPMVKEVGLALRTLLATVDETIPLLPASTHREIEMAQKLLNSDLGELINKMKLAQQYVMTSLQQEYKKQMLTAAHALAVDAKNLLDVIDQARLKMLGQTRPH
# Fibroblast growth factor 2 (Homo sapiens), sequence (P09038 whole entry, looked up): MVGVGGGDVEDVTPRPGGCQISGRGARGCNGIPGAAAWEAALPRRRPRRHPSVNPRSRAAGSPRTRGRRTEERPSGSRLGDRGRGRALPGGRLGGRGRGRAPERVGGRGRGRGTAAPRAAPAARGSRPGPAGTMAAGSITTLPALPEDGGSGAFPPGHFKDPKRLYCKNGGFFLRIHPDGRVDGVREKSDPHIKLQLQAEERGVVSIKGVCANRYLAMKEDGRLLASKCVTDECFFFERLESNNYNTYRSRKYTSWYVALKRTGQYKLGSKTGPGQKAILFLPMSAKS
# Torsin-1A (Homo sapiens), sequence (O14656 whole entry, looked up): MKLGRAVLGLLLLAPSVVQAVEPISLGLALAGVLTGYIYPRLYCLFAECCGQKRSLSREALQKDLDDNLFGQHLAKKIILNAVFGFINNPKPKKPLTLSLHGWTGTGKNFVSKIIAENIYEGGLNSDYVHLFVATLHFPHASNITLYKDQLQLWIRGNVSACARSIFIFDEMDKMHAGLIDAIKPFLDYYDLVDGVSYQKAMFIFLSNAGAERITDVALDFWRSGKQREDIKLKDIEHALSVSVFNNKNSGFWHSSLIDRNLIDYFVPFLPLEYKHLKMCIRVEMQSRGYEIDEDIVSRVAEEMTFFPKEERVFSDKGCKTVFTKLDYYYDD
SMILES,composite z-score [1],composite z-score [2],composite z-score [3],composite z-score [4],composite z-score [5],composite z-score [6],z-score [7],composite z-score (Lefty1),composite z-score [8],z-score [9],composite z-score [10],z-score [11],z-score [12],z-score [13],z-score [14],composite z-score [15],composite z-score [16],composite z-score (Torsin-1A (Homo sapiens) [17]),composite z-score (Torsin-1A (Homo sapiens) [18]),composite z-score [19]
COC(=O)c1c2oc(c1C(=O)OC)C(=O)N[C@H](Cc1ccccc1)Cn1nncc1C1(CCCCC1)NC(=O)N[C@H](CO)CC2,0.265,0.275,0.13,-0.0472,0.373,0.1,3.5,0.553,-0.0322,-0.676 (inactive),0.159,-0.11 (inactive),-0.318 (inactive),1.75 (inactive),0.154 (inactive),0.412,0.0154,-0.0688,-0.0459,0.798
O=C1c2ccccc2[C@@]2(Cc3ccccc3N(Cc3ccccc3)C2=O)[C@H](c2ccc(CO)cc2)N1Cc1ccccc1C(F)(F)F,1.88,-0.911,-0.676,-2.02,-0.368,-0.721,1.78,-1.04,-0.749,-0.666 (inactive),-0.373,0.174 (inactive),1.18 (inactive),-0.116 (inactive),0.172 (inactive),-0.896,-0.128,-0.916,-0.0921,-1.45
CC(c1ccccc1)C(O)C1C=CC2C(=O)N(c3ccccc3)C(=O)C2N1Nc1ccccc1F (stereo not given),1.35,1.2,0.583,0.994,0.473,-0.645,-0.673,0.226,0.439,1.94 (inactive),0.0426,-2.63 (inactive),-1.29 (inactive),0.173 (inactive),0.406 (inactive),0.527,-0.125,-0.468,0.0393,-0.0558
COc1ccc(C(=O)Nc2cccc(CN3C(=O)[C@@]4(O[C@@H](CCn5cc([C@H](O)c6ccccc6)nn5)[C@H]([Si](C)(C)c5ccc(OC)cc5)[C@H]4C)c4ccccc43)c2)cc1,0.669,0.138,0.638,0.528,1.19,0.612,-0.175,1.01,0.443,0.39 (inactive),0.417,-6.59 (inactive),-0.301 (inactive),0.833 (inactive),0.834 (inactive),0.0185,0.0714,-0.12,0.377,1.89
[N-]=[N+]=Nc1ccccc1[C@@H]1OC(c2ccc(OCCCO)cc2)=N[C@]1(CCS(=O)(=O)c1ccccc1)C(=O)N1CCCCC1,2.13,1.23,0.539,0.998,1.29,0.234,-0.0343,-0.0697,1.42,-9.85 (active),0.626,-2.42 (inactive),0.0668 (inactive),1.43 (inactive),-0.642 (inactive),1.45,0.453,1.09,0.736,-0.394
COc1cc(CO)cc(I)c1O[C@H]1C=C(C(=O)NCCO)C[C@@H](N(CCc2cccc(F)c2)C(=O)CCC2CCCC2)[C@@H]1O,2.62,1.19,0.218,0.819,1.46,1.76,-0.172,1.49,0.524,1.38 (inactive),1.38,-6.09 (inactive),-0.986 (inactive),6.93 (inactive),-0.374 (inactive),0.628,0.0872,0.727,1.26,1.89
O=C1O[C@@H](c2ccccc2)[C@@H](c2ccccc2)N2[C@@H](c3ccccc3OCCO)[C@]3(C(=O)Nc4ccc(C#CC5(O)CCCCCC5)cc43)[C@@H](C(=O)NC[C@H](O)c3ccccc3)[C@H]12,1.82,1.2,1.03,-0.51,1.17,0.106,-1.15,1.54,1.21,-0.215 (inactive),0.602,-6.25 (inactive),0.813 (inactive),0.0776 (inactive),1.12 (inactive),0.329,1.09,-0.179,0.251,2.17
CCCCCCCCCCC(O)C1C=CC2C(=O)N(c3ccccc3)C(=O)C2N1Nc1ccc([N+](=O)[O-])cc1 (stereo not given),0.774,1.22,0.525,0.992,0.8,0.378,2.09,0.371,0.56,1.86 (inactive),0.207,-2.71 (inactive),-0.214 (inactive),0.285 (inactive),0.925 (inactive),0.811,-0.0059,0.0415,0.227,0.358
COc1ccc([Si](C)(C)[C@H]2[C@H](CC(=O)N3Cc4ccccc4C[C@H]3CO)O[C@@]3(C(=O)N(Cc4cccc(I)c4)c4ccccc43)[C@@H]2C)cc1,1.67,0.0688,-0.706,0.321,1.57,2.13,-0.0488,1.64,0.539,-0.63 (inactive),0.378,-4.1 (inactive),-0.194 (inactive),5.99 (inactive),-0.919 (inactive),0.795,-0.0102,3.09,2.17,2.15
COCCOC(=O)N1C(=O)[C@@]2(c3cc(C#Cc4ccc(OC)cc4)ccc31)[C@H](c1ccc(O)cc1)N1[C@H](c3ccccc3)[C@H](c3ccccc3)OC(=O)[C@H]1[C@@H]2C(=O)N1CCN(c2ncccn2)CC1,1.23,1.18,0.351,0.624,1.36,0.712,-0.863,0.604,0.584,0.384 (inactive),-0.0114,-0.949 (inactive),-0.166 (inactive),-0.114 (inactive),0.75 (inactive),0.0875,0.199,0.487,0.651,0.982
